Results with a measured potency or affinity are listed apart. Inconclusive results are not listed. The source made the active and inactive calls. The rule behind the calls is not given here.
Target: CAAX prenyl protease 1 (Saccharomyces cerevisiae (strain ATCC 204508 / S288c)) (UniProt P47154)
Assay: yeast CAAX protease Ste24 inhibition – biochemical, S. cerevisiae, plate reader, cherry-pick, dose response (AID 488815)

Chain of CAAX prenyl protease 1 (Saccharomyces cerevisiae (strain ATCC 204508 / S288c)) (P47154 whole entry, looked up): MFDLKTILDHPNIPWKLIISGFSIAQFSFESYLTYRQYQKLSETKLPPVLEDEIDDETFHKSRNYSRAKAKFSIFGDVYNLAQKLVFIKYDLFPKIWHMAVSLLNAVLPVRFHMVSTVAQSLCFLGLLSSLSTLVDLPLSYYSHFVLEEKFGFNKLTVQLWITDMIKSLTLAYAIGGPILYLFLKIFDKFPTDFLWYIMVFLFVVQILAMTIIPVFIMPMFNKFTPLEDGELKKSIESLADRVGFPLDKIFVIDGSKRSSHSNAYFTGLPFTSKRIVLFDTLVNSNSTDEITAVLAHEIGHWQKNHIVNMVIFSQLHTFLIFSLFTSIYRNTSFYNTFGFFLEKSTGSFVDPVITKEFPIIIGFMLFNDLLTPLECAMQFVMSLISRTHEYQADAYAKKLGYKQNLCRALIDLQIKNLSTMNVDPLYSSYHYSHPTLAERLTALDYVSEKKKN

| SMILES | outcome |
| --- | --- |
| CC(C)OCCCNC(=O)c1c(N)n(CC2CCCO2)c2nc3ccccc3nc12 (configuration not stated) | inactive |
| CN1CCN(c2ccc([N+](=O)[O-])c(Sc3nncn3C)c2)CC1 | inactive |
| O=[N+]([O-])c1ccc(C[n+]2c(-c3ccccc3)cc(-c3ccccc3)cc2-c2ccccc2)cc1 | inactive |
| C=CCn1c(O)c(C(CC)=Nc2ccc(N(CC)CC)cc2)c(=O)[nH]c1=O | inactive |
| c1ccc(CCCN2CCN(CCOC(c3ccccc3)c3ccccc3)CC2)cc1 | inactive |
| CCOC(=O)[C@@H]1[C@H]2COc3ccc(Br)cc3[C@@H]2N2C(=O)N(c3cccc(C)c3)C(=O)[C@]12C | inactive |
| Cc1ccnc(-n2c(-c3ccco3)nc3ccccc3c2=O)c1 | inactive |

— PubChem BioAssay AID488815 (Broad Institute, 2010)
